From PubChem BioAssay AID2690 (NMMLSC, 2010)
About 590 (0.18%) of roughly 330,000 compounds were called active.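 Rule for the calls: active = superoxide response under a set limit, about three screen SD below normal (cut at about 65% in these data); inactive = the rest.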 The list comes from a sample in which actives are over-represented; it also holds similar structures and randomly drawn compounds.

Assay: yeast aging ROS inhibitors as calorie-restriction mimetics – HTS, primary screen (AID 2690);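 note: yeast aged for seven days with compound at 30 °C before DHE staining; 100% = average MFI of all compound-treated wells on the plate with controls excluded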
Conditions: S. cerevisiae aged cells, superoxide DHE fluorescence; at 10 µM; hits give low values

Superoxide response (% of plate mean), inactive:
CC(=O)c1c(C)c[nH]c1C 90.3%, CCOc1ccc(N2CC(C(=O)N/N=C/c3sccc3C)CC2=O)cc1 (stereo not drawn) 100%, COc1cc(C(=O)NCc2ccc(-n3cccc3)cc2)cc(OC)c1OC 99.9%, OC(c1nc2ccc(F)cc2[nH]1)C(O)c1nc2ccc(F)cc2[nH]1 (stereo not drawn) 103%, CCCCNC(=O)C1CCCN(S(=O)(=O)c2ccc(S(=O)(=O)NCC(C)C)cc2)C1 (stereo not drawn) 102%, O=C1/C(=C/c2ccc(F)cc2)SC(=S)N1NS(=O)(=O)c1ccccc1 107%, CCn1nccc1C(=O)Nc1ccc(S(=O)(=O)NC23CC4CC(CC(C4)C2)C3)cc1 114%, NC(=O)CSc1c[nH]c2ccccc12 97.2%, C#CCO[C@@H]1C[C@H](n2cnc3c(=O)[nH]c(NC(=O)C(C)C)nc32)O[C@@H]1CO 101%, COC(=O)c1ccc(S(=O)(=O)c2ccc(C(=O)OC)s2)s1 101%, O=c1c2cc([N+](=O)[O-])ccc2nc2n1CCC2 108%, Cc1c(NC(=O)c2cc(-c3ccc(Br)cc3)on2)c(=O)n(-c2ccccc2)n1C 98.6%, COc1cccc(N(Cc2nnc3n2CCCCC3)C(=O)Nc2ccccc2F)c1 107%, COc1ccc(/C=C(/CC(=O)Nc2ccc(C)cc2)c2nc3ccccc3s2)cc1 97.7%, C=C(C)CNC(=O)c1ccc(OC2CCN(C(=O)COC)CC2)cc1 103%, Cc1nn(CC(=O)Nc2ccc3c(c2)nc(CN2CCCCC2)n3C)c(=O)c2ccccc12 94.1%, CCCC(NC(=O)c1ccco1)c1nc2ccccc2[nH]1 (stereo not drawn) 103%, CCn1c2ccccc2c2cc(CC(N)=O)ccc21 105%, COc1ccc(-c2cc(C(=O)N(C)Cc3ccc(OC)c(OC)c3OC)c3ccccc3n2)cc1OC 96.5%, COc1cc(N2C(=O)c3ccccc3C2=O)c(Cl)cc1C(=O)OCC(=O)N1CCOCC1 106%, C=CCNC(=S)/N=c1/ccccn1Cc1ccccc1 102%, COc1cccc(NC(=O)[C@H](Cc2c[nH]c3ccccc23)NC(=O)[C@@H]2Cc3ccccc3CN2)c1 113%, Clc1ccc2nc(CSc3ccccc3)cn2c1 99.1%, CC[C@@H]1CCCCc2ccccc2[C@@H](C(=O)C[C@H](O)CC(C)=O)OC1=O 98.3%, CN(C)C1=NC[C@H](Cc2ccccc2)N1CCc1ccc(F)cc1 98.7%, C=CCNC(=O)C12CC3CC(C1)CC(C(=O)NCC=C)(C3)C2 96%, O=C(Nc1ccccc1N1CCCC1)c1ccc(F)c(S(=O)(=O)N2CCOCC2)c1 85.3%, Cc1ccccc1N1CCN(C2CCCN(C(=O)c3cn4c(C)cccc4n3)C2)CC1 (stereo not drawn) 98.9%, Cc1c(C(=O)OCC(=O)N(CCC#N)c2ccccc2)oc2c1ccc1ccccc12 86.3%, CC(C)(C)NC(=O)c1cccc(NC(=O)Cc2ccc(Br)cc2)c1 91.5%, CCc1cc(-c2n[nH]c(=S)n2CC(C)C)cs1 87.8%, CCc1noc(C)c1C(=O)Oc1ccc(N(C)S(=O)(=O)c2ccc(C)c(C)c2)cc1 103%, Cc1cccc2[nH]c(CN(C)C(=O)C3CCC(=O)N(CCc4ccccc4)C3)nc12 (stereo not drawn) 102%, O=c1o[nH]c(-c2ccccc2)c1N=Nc1c(F)cccc1Cl 105%, CCn1cc(C(=O)NCCO)c(=O)c2cc(F)c(N3CCN(C)CC3)cc21 99.8%, CN1CCN(CC(=O)C23CC4CC(CC(C4)C2)C3)CC1 101%, COc1ccc(CN(C)C(=O)Cc2c[nH]c3ccccc23)c(OC)c1OC 99.6%, O=C(COC(=O)CCCNC(=O)c1ccc(Cl)cc1)Nc1cc(Cl)ccc1Cl 98.1%, C[n+]1cc(-c2ccccc2)oc1-c1ccccc1 96.2%

Superoxide response (% of plate mean), active:
CC(=O)NC1=NN(C(C)=O)C(C)(CCS(=O)(=O)c2ccc(Cl)c(Cl)c2)S1 (stereo not drawn) 63.7%, CN(C)c1ccc(/C=N\S(=O)(=O)c2ccccc2)cc1 64.7%, CCCC(C)C(=O)OCC(=O)Nc1c(Br)cc(C)cc1Br (stereo not drawn) 65.3%, Cc1cc2oc(C(=O)Nc3c(C)n(C)n(-c4ccccc4)c3=O)c(C)c2cc1Cl 43%, NC(=S)Nc1c(Cl)cccc1Cl 46.6%, COC(=O)CNc1nc(Cl)nc(N2CCC(C)CC2)n1 51%, CC(=O)C[C@@H](O)CC(=O)[C@H]1OC(=O)CCCCCCc2ccccc21 62.5%, OC(c1nc2ccccc2[nH]1)C(O)C(O)C(O)c1nc2ccccc2[nH]1 (stereo not drawn) 59.9%, O=C(Nc1cccc(Cl)c1Cl)c1ccccc1NC(=O)C1CC=CCC1C(=O)O (stereo not drawn) 64.3%
